Screening data: PubChem BioAssay, National Center for Advancing Translational Sciences (NCATS)
MBNL1 CUG block: blocks human MBNL1 binding to CUG repeat RNA | TR-FRET MBNL1-His/biotin-(CUG)12 binding, 665/545 ratio | Potency, µM (highest dose often 57.5 µM), usual class: inhibitors | actives 0.036% (n = 280,000) | AID 2675; active means well fitted inhibition curve with a large enough effect in the signal ratio, with a control signal flat, not every such curve was filed as active; inconclusive means small, poorly fitted or top-dose-only effect, or effect the other way, or a change in a side signal; inactive means no such curve, though single readings can be large or run the other way; the % refers to the signal ratio
Target sequence (Q9NR56 whole entry, looked up): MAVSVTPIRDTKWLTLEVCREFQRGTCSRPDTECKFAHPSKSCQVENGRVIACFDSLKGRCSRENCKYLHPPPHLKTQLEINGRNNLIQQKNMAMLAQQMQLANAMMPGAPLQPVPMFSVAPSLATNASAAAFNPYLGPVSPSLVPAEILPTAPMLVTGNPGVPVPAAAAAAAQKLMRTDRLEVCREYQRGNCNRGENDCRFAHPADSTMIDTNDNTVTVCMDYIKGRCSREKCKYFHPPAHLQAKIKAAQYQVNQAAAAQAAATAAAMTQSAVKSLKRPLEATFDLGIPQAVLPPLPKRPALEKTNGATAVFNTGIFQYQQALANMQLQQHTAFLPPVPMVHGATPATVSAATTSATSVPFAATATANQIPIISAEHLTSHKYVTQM
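MBNL1-His + Biotin-(CUG)12, cpd titration 92 nM–58 uM; Tb anti-His Ab 0.055 ng/ul, SA-XL665 5 nM (final); 60 min RT; ratiometric 665/545 nm, Ex 340 nm; normalized to buffer and full-complex controls.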
TCR act: T cell receptor activation. Potency, µM (top dose mostly 9.22 µM), most hits filed as activators. primary human leukocytes, anti-CD3, IL-2 HTRF, 48 h. 330,000 tested, under 10 active
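HTRF read-out of IL-2 secretion: europium cryptate donor excited at 320nm, d2 acceptor emission at 665nm. Cells were primary human leukocytes incubated 48 hr with compounds and a-CD3 beads, supplying TCR signal only.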
CBFb RUNX1 block: inhibitors of human CBF-beta and RUNX1 interaction | Q01196+Q13951 | AlphaScreen CBFb-His/RUNX1-biotin binding, biochemical | Potency, µM (series often up to 59.8 µM), hits mostly inhibitors | 230,000 tested, under 10 active | AID 1477
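CBF-beta (His) and RUNX1 (biotin), 30 nM each; 20 min preassociation; + compound, 15 min; + beads 50 ng each (Ni, streptavidin), 90 min; RT; AlphaScreen read.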
Integrin act MD: activates integrin-mediated alleviation for muscular dystrophy; Potency, µM (series often up to 38.3 µM), hits mostly activators; AID 624291; alpha7betagal myoblasts, beta-gal FDG fluorescence, 48 h; actives 0.064% (n = 350,000); further: nearly all actives have a fitted effect of over 60% in size
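alpha7betagal+/- myoblasts (passage 13, 250/well) treated 48 h at 37C with compounds at 1:260 dilution of DMSO stock. Lysed, then beta-galactosidase activity read as FDG fluorescence (ex 480/em 540) after 30 min, with pre-read for autofluorescence.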
A number is an active result. Compounds with a hit are over-represented: about 0.086% of the library has one in this group of screens. Unless noted, the call rests on the fitted dose curve; in most records, active means well fitted curve in the direction sought with a large enough effect; inconclusive means small, poorly fitted or top-dose-only effect, or another doubt; inactive means no such curve, though single readings can be large; an effect the other way counts as inactive or inconclusive.

`Cc1oc2c(CN3CCCCC3)c(O)ccc2c(=O)c1-c1ccc(Cl)cc1` gave MBNL1 CUG block inactive, TCR act inactive and Integrin act MD inconclusive.
Screening COc1cc(/C=C2/C(=N)N3C(=NC2=O)SN=C3S(C)(=O)=O)ccc1OC(=O)c1ccco1 returned MBNL1 CUG block inactive, TCR act inactive and Integrin act MD inactive.
CS(=O)(=O)Cc1cccc(C(=O)NN(c2ccccc2)c2ccccc2)c1 was read as MBNL1 CUG block inactive, TCR act inactive and Integrin act MD 13µM.
For COc1ccc(N2CC(C(=O)N/N=C/c3ccc(C)cc3)CC2=O)cc1 (stereo unspecified) the results were MBNL1 CUG block inactive, TCR act inactive, CBFb RUNX1 block inactive and Integrin act MD inactive.
Screening O=[N+]([O-])c1cc(Cl)cc(/C=N\Nc2ccccn2)c1O returned MBNL1 CUG block inactive, TCR act inactive, CBFb RUNX1 block inactive and Integrin act MD inactive.
Cc1cc(=O)oc2cc(OC(C)C)ccc12 was read as MBNL1 CUG block inactive, TCR act inactive, CBFb RUNX1 block inactive and Integrin act MD inactive.
Screening COC(=O)C1CN(C(=O)C(C)Oc2ccc(F)cc2)c2ccccc2O1 (stereo unspecified) returned MBNL1 CUG block inactive, TCR act inactive and Integrin act MD inactive.
Screening N[C@@H](CCCCNC(=O)CCCC[C@@H]1SC[C@H]2NC(=O)N[C@H]12)C(=O)O returned CBFb RUNX1 block 0.4µM.
For CC(C)NC(=O)CN1CCN(C(=O)CCl)CC1 the results were MBNL1 CUG block inactive, TCR act inactive, CBFb RUNX1 block inactive and Integrin act MD 7.1µM.
For Cc1ccc(OCC(=O)N2CCN(S(=O)(=O)c3ccc4c(c3)OCCO4)CC2)c(C)c1 the results were TCR act inactive and Integrin act MD 2µM.
Cc1cc(C)cc(N=Cc2c(O)c3ccccc3oc2=O)c1 was read as MBNL1 CUG block inactive, TCR act inactive, CBFb RUNX1 block inactive and Integrin act MD inactive.
COc1ccc(OC)c(S(=O)(=O)N2CCC(C(=O)NC3CCCCC3)CC2)c1 was read as MBNL1 CUG block inactive, TCR act inactive and Integrin act MD inactive.
Screening O=C(CSc1nnc(C2CC2)n1C1CC1)c1ccc(Br)s1 returned TCR act inactive and Integrin act MD inactive.
`O=C(NC1CCCC1)c1ccc(CS(=O)(=O)Cc2ccccc2F)o1` gave MBNL1 CUG block inactive, TCR act inactive and Integrin act MD 4.5µM.
Screening O=C(Nc1ccc(N2CCCCC2)cc1)c1cncc(Br)c1 returned MBNL1 CUG block inactive, TCR act inactive, CBFb RUNX1 block inactive and Integrin act MD inactive.
Screening COc1ccc(CCNC(=O)c2nn(C)c3c2CS(=O)(=O)c2ccccc2-3)cc1OC returned MBNL1 CUG block inactive, TCR act inactive and Integrin act MD 4.5µM.
For C=CCNC(=O)Nc1ccc2nc(C)sc2c1 the results were MBNL1 CUG block 32µM, CBFb RUNX1 block inactive and Integrin act MD inactive.
`CN(Cc1cn(C)nc1-c1ccc(Oc2ccccc2)cc1)C1CCOC1` (stereo unspecified) gave MBNL1 CUG block inactive, TCR act inactive, CBFb RUNX1 block inactive and Integrin act MD inactive.
For N#Cc1ccc(Sc2nc3ccccc3[nH]2)cc1C#N the results were MBNL1 CUG block inactive, TCR act inactive, CBFb RUNX1 block inactive and Integrin act MD 10µM.
For O=S(=O)(NCC(c1ccco1)N1CCOCC1)c1ccc(Cl)cc1 (stereo unspecified) the results were MBNL1 CUG block inactive, TCR act inactive, CBFb RUNX1 block inactive and Integrin act MD 14µM.
For O=C(NCCCn1ccnc1)/C(=C/c1cccs1)NC(=O)c1ccco1 the results were MBNL1 CUG block inactive, TCR act inactive, CBFb RUNX1 block inactive and Integrin act MD 8.9µM.
`COc1ccccc1CC(=O)Nc1cccc(C)n1` gave MBNL1 CUG block inactive, TCR act inactive, CBFb RUNX1 block inactive and Integrin act MD inactive.
`Cc1cccn2c(=O)c3cc(C(=O)NC4CCCCC4)n(C)c3nc12` gave MBNL1 CUG block inactive, TCR act inactive and Integrin act MD 14µM.
